# Laboratory results from PubChem BioAssay.
# Unmarked numbers belong to inactive results. Active and inactive are the calls of the source.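 The calls were made as follows, unless noted: active = mean inhibition above 46.68%, the untreated control wells mean plus 3 SD; inactive = the rest.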
# Key:
# [1] = molecular target: Nuclear receptor coactivator 1 (Homo sapiens) (UniProt Q15788); assay: NCOA1 GAL4-fusion reporter inhibition – cell-based, luminescence, quadruplicate, confirmation (AID 588820); details: HEK293 GAL4-SRC1 luciferase reporter, at 3.6 µM, hits give high values;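 also: 0% = DMSO wells and 100% = gossypol 36 µM treated wells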
# [2] = repression of VP16-driven luciferase reporter – cell-based, luminescence, high throughput, counter-screen for SRC1 inhibitor project (AID 588824; in the data active = inhibition above about 25%); details: cell-based VP16 transactivation luciferase luminescence; at 3.6 µM; hits give high values
# Chain of Nuclear receptor coactivator 1 (Homo sapiens) (Q15788 whole entry, looked up, the tested form may be a part): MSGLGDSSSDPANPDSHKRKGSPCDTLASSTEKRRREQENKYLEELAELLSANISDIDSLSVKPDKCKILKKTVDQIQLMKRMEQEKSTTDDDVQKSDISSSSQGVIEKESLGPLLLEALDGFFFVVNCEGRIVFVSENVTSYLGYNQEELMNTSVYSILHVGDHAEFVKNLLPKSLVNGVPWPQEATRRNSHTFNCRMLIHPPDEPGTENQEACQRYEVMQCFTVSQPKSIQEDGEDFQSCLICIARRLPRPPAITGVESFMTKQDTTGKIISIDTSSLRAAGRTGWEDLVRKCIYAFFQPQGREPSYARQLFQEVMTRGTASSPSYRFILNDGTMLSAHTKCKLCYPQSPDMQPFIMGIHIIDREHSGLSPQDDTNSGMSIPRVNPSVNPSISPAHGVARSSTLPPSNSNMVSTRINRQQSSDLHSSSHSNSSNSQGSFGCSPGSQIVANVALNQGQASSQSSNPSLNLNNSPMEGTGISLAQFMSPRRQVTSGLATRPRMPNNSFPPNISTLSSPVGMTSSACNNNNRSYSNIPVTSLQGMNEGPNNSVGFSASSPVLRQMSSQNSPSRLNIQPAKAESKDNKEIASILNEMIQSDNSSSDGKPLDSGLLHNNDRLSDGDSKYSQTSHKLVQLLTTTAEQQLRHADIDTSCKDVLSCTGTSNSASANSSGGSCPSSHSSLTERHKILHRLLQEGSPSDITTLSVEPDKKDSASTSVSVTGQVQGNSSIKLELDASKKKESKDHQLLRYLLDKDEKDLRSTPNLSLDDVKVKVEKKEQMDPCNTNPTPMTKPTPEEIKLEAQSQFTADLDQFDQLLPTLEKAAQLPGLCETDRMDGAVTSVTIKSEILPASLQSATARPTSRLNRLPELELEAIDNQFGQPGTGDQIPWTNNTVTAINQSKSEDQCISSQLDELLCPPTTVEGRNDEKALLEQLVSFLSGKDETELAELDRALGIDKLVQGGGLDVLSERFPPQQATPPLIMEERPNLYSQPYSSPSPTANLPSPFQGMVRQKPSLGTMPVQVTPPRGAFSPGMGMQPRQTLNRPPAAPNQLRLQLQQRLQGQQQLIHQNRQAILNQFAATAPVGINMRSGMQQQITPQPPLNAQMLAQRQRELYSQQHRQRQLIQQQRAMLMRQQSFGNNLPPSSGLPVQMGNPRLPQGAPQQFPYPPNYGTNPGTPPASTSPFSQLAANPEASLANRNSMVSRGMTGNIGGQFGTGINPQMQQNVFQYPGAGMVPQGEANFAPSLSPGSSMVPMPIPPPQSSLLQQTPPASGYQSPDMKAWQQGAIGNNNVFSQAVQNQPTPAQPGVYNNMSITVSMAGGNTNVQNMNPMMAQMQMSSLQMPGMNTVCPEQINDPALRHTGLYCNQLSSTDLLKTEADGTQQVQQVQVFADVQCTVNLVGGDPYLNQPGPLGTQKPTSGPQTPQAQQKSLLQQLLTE
SMILES,inhibition [1],inhibition [2]
CCOc1ccc(CCNC(=O)COC(=O)c2cc(OC)c(OC)cc2[N+](=O)[O-])cc1OCC,-11.8%,-2.67%
NS(=O)(=O)c1ccc(N=Nc2c(O)ccc3ccccc23)cc1,7.96%,4.7%
CC(C)(C)c1ccc(OCCC(=O)NNC(=O)c2ccncc2)cc1,-13.7%,-5.17%
Cc1cnccc1NC(=O)c1cccs1,-0.39%,0.67%
Cc1c(/C(O)=C2\C(=O)C(=O)N(CCCN(C)C)C2c2ccccc2)cnn1-c1ccccc1 (stereo unspecified),6.48%,-4.83%
Cc1ccccc1-n1nc(C)c2c1N=C1C(Cl)=CC(Cl)=CN1C2c1ccc(C(=O)O)cc1 (stereo unspecified),-9.32%,-14.1%
Cc1ccoc1C(=O)NCCNC(=O)c1occc1C,-20.6%,-15.1%
COCCn1cnc2c1c(=O)n(Cc1ccccc1C#N)c(=O)n2Cc1ccccc1,-22.2%,1.6%
Cc1ccc(S(=O)(=O)Nc2c(NC3CCCCC3)c3ccccc3oc2=O)c(C)c1,15.7%,13.5%
Cc1ccc(C)c(NC(=O)CCc2ccc(C)o2)c1,5.55%,-2.65%
CC(C)(CNC(=O)c1ccc(-c2cccc(C(F)(F)F)c2)o1)N1CCOCC1,-2.1%,-0.96%
Cc1cc(C)nc(/N=C(\N)Nc2ccc(C(C)C)cc2)n1,3.7%,9.11%
CN1c2ccccc2C2(C)CCCC3=Cc4cccc([N+](=O)[O-])c4OC312 (stereo unspecified),-8.43%,11.1%
Nc1nc(Cl)nc2ccc(Br)cc12,-6.1%,-0.41%
COc1ccc(CCN(C)C(=O)CSc2nnc(C3CC3)n2N)cc1OC,6.18%,12.5%
O=C(Nc1ccc(S(=O)(=O)N2CCCCC2)cc1)C1CCN(C(=O)c2ccc(F)cc2)CC1,7.57%,-1.11%
O=C(c1ccccc1)N1CCN(Cc2ccc3c(c2)OCO3)CC1,0.9%,3.86%

SMILES,inhibition [1],inhibition [2]
CCCCCCCCNc1ncnc2[nH]ncc12,-9.61%,19.6%
CN(CC(=O)NNC(=O)Cc1ccccc1F)S(=O)(=O)c1ccc(Cl)cc1,-12.3%,4.4%
COc1ccccc1NC(=O)Cn1c(C)cc(=O)c2cccc(OC)c21,-24.2%,4.63%
CCc1ccc(-c2nnn(CCC(=O)OC)n2)cc1,-2.93%,9.9%
COc1cc2c(cc1OC)C(C)N(C(=O)c1cc3ccccc3o1)CC2 (stereo unspecified),-4.6%,2.25%
CN(C)S(=O)(=O)c1ccc(Cl)c(NC(=O)CN2C(=O)NC(C)(C3CC3)C2=O)c1 (stereo unspecified),-2.39%,-2.88%
CC(C)Cn1c(N)c(C(=O)COC(=O)CC23CC4CC(CC(C4)C2)C3)c(=O)n(C)c1=O,6.72%,34.8% (active)
Cn1c(O)c(N=NC(=N)N)c2ccccc21,5.65%,11.6%
CCNc1nc(NCC)n2c(SCC(=O)Nc3ccccc3C(F)(F)F)nnc2n1,-4.19%,-1.57%
Cc1cc(Br)cn2c(Cc3ccsc3)c(-c3ccc(F)cc3)nc12,6.68%,-0.27%
Cn1c(/C=N/NC(=O)c2ccccc2Br)nc2ccccc21,4.29%,15.7%
Cc1ccc(C(=O)Nc2c3c(nn2C(C)(C)C)CS(=O)(=O)C3)cc1[N+](=O)[O-],-11%,-9.8%
Cc1c(C(=O)N2CCN(Cc3ccc4c(c3)OCO4)CC2)sc2ncnc(N3CCN(c4ccccc4)CC3)c12,11.3%,19.7%
COc1cccc(NC2=NC3(CCCCC3)N=C(N)N2)c1,-9.2%,9.05%
COc1ccc2sc3c(=O)[nH]c4ccccc4c3c2c1,55% (active),41.4% (active)
O=S(=O)(NCC1CN(S(=O)(=O)c2c(F)cccc2F)C1)c1ccc2c(c1)OCCO2,2.79%,17.9%
